Test results published in PubChem BioAssay (NCATS).
Active and inactive are the calls of the source. The call rests on the fitted dose curve; in most records, active means well fitted activation curve with a large enough effect; inconclusive means small, poorly fitted or top-dose-only effect; inactive means flat fitted curve, though single readings scatter.

experiment: Confirmation and Secondary Assay for Modulators of Hemoglobin Beta Chain Splicing at IVS2 654 locus (AID 910); conditions: HeLa EGFP-654 splicing reporter, GFP fluorescence, 48 h; series mostly up to 38.3 µM; activation (splicing correction): at the top concentration;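 further: HeLa cells stably carrying EGFP split by mutant beta-globin IVS2-654 intron; % of control where 0% means no effect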
How it was run: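 HeLa cells stably expressing EGFP interrupted by β-globin IVS2-654 intron, seeded overnight in Opti-MEM/2% FCS, then treated 2 days at 37 °C. Restored splicing read as total peak GFP intensity per well by laser scanning cytometry (488 nm excitation, 500–520 nm emission); 500 nM antisense PNA as control.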

Activation (splicing correction), inactive:
CN(C)C(=O)c1ccc(-c2nc(NCc3cccnc3)c3ccccc3n2)cc1 0.948%
Cc1cccc(CNc2cc(-c3cccc(NS(C)(=O)=O)c3)ncn2)c1 1.65%
Cc1noc(C)c1-c1nccc(N2CCNCC2)n1 1.59%
c1ccc(Nc2ncnc3ccc(-c4cccnc4)cc23)cc1 -0.623%
c1ccc2c(N3CCNCC3)nc(-c3ccoc3)nc2c1 1.16%
CN(C)C(=O)c1ccc(-c2ccc3ncnc(NCc4cccnc4)c3c2)cc1 0.453%
CN(C)Cc1ccccc1-c1ccc2ncnc(NC3CC3)c2c1 -0.486%
Cc1ccccc1-c1cncnc1N1CCNCC1 3.15%
COc1cccc(-c2nc(N3CCNCC3)c3ccccc3n2)c1 -1.15%
CN1CCN(c2ccnc(-c3ccccc3C(F)(F)F)n2)CC1 0.153%
CN1CCN(c2nc(-c3cccc(NS(C)(=O)=O)c3)nc3ccccc23)CC1 0.323%
